Experiment [1] concerns the target Aryl hydrocarbon receptor (Homo sapiens) (UniProt P35869). Briefly: qHTS assay to identify small molecule that activate the aryl hydrocarbon receptor (AhR) signaling pathway (AID 743085). Also: nearly all actives have a fitted effect of over 15% in size. Also: potency is read from the fitted curve at half-maximal effect.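 As to activation: HG2L7.5c1 human HepG2 liver cells with stably integrated DRE-driven firefly reporter; series mostly up to about 70 µM.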 The essentials:
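Stably transfected human liver carcinoma cells (HG2L7.5c1; 20 DRE-firefly luciferase) were incubated 5 h, dosed, and kept 24 h at 37C. Agonism was scored from increased luciferase luminescence.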
(In qHTS, concentration-response curves come from the screen itself.)

The nature of experiment [2]: qHTS assay to identify small molecule that activate the aryl hydrocarbon receptor (AhR) signaling pathway - cell viability counter screen (AID 743086). Also: nearly all actives have a fitted effect of over 45% in size. Also: potency is read from the fitted curve at half-maximal effect.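 As to viability change, negative = cytotoxic: HepG2 liver cells carrying the AhR DRE luciferase reporter; series mostly up to about 70 µM.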 In outline: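 HepG2-AhR-luc (HG2L7.5c1) cells, 4000/well, were preincubated 5 h at 37C, exposed to compound in qHTS format for 24 hr at 37C, then given CellTiter-Fluor for 30 min; viability was read as fluorescence in the reporter wells.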

For experiment [3], the target named is Peroxisome proliferator-activated receptor gamma (Homo sapiens) (UniProt P37231). Briefly: qHTS assay to identify small molecule agonists of the peroxisome proliferator-activated receptor gamma (PPARg) signaling pathway (AID 743094; active = well fitted activation curve with a large enough effect in the signal ratio in the repeat runs, not every such curve was filed as active; the % refers to the signal ratio). In outline: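 GeneBLAzer PPARg UAS-bla HEK293H cells carrying a stably integrated beta-lactamase reporter were pre-incubated 5 h at 37C, then exposed to compounds in DMSO for 17 h at 37C; LiveBLAzer B/G FRET substrate was added for 1 h at room temperature and fluorescence read.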
Peroxisome proliferator-activated receptor gamma (Homo sapiens), sequence (P37231 whole entry, looked up): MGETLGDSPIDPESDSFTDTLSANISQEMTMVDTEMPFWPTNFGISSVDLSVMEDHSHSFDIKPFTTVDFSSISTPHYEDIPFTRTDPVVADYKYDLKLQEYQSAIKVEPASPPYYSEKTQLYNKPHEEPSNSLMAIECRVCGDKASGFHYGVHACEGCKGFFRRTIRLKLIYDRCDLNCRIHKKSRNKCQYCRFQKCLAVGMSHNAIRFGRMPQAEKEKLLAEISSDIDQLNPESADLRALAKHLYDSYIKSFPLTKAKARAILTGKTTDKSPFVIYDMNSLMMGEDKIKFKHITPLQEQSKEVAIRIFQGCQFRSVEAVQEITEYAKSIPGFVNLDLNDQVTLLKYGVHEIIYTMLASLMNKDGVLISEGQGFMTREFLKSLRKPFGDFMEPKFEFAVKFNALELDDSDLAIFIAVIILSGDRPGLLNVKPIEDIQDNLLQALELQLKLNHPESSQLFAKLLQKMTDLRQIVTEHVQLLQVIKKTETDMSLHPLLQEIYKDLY

Experiment [4] shares this target. Briefly: qHTS assay to identify small molecule antagonists of the peroxisome proliferator-activated receptor gamma (PPARg) signaling pathway (AID 743191; calls by dose curve; also: series mostly up to about 63 µM; nearly all actives have a fitted effect of over 30% in size). The essentials:
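GeneBLAzer PPARg UAS-bla HEK293H cells carrying a UAS-driven beta-lactamase reporter were plated at 3000 cells/well, preincubated 5 h at 37C, then given compound for 17 h at 37C; LiveBLAzer B/G FRET substrate was read after 1 h at room temperature.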

The nature of experiment [5]: qHTS assay to identify small molecule antagonists of the peroxisome proliferator-activated receptor gamma (PPARg) signaling pathway - cell viability counter screen (AID 743194). Also: nearly all actives have a fitted effect of over 55% in size. As to conditions: Potency: co-treated with 50 nM rosiglitazone. The essentials:
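PPARg-UAS-bla HEK293H cells were plated, rested 5 h at 37 C, then treated with compounds plus rosiglitazone (50 nM final) for 17 h at 37 C; viability was then read by CellTiter-Glo luminescence after 30 min at room temperature.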

The nature of experiment [6]: qHTS assay for small molecule agonists of the antioxidant response element (ARE) signaling pathway (AID 743202; active = well fitted activation curve with a large enough effect in the signal ratio in the repeat runs, not every such curve was filed as active; the % refers to the signal ratio). The essentials: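 Compounds delivered in DMSO to ARE-bla HepG2 cells (2,000 cells/well, pre-incubated 5 h) and left 16 h at 37 C. LiveBLAzer B/G FRET substrate then added for 2 h at RT before fluorescence reading.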
A short description of experiment [7]: qHTS assay for small molecule agonists of the antioxidant response element (ARE) signaling pathway - cell viability counter screen (AID 743203; calls by dose curve; also: nearly all actives have a fitted effect of over 55% in size). In outline:
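CellSensor ARE-bla HepG2 cells, 2,000 per well, rested 5 hrs at 37C/5% CO2, then exposed to compound in DMSO for 16 hrs; viability read as CellTiter-Glo luminescence after 30 min at room temperature, in the reporter wells.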

Experiment [8] can be described thus: qHTS assay for small molecule activators of the heat shock response signaling pathway (AID 743210; active = well fitted activation curve with a large enough effect in the signal ratio in the repeat runs, with a control signal flat, not every such curve was filed as active; the % refers to the signal ratio; also: potency is read from the fitted curve at half-maximal effect;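 as to activation: HeLa cells with beta-lactamase reporter driven by heat shock elements; series mostly up to about 63 µM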). In outline:
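Reporter gene assay: HeLa cells stably bearing an HSE-bla construct, compound treatment 5 h at 37 C, LiveBLAzer substrate 2.5 h at RT, fluorescence intensity.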

Experiment [9] is described as follows: qHTS assay to identify small molecule agonists of the peroxisome proliferator-activated receptor delta (PPARd) signaling pathway - cell viability counter screen (AID 743211). Also: nearly all actives have a fitted effect of over 55% in size. In outline:
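In the same wells used for beta-lactamase reporter measurement, cytotoxicity is scored by CellTiter-Glo. HEK293H PPARd-bla cells receive compound for 17 h at 37C following a 5 h settling period.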

The target of experiment [10] is Peroxisome proliferator-activated receptor delta (Homo sapiens) (UniProt Q03181). The experiment in a line: qHTS assay to identify small molecule agonists of the peroxisome proliferator-activated receptor delta (PPARd) signaling pathway (AID 743212; calls by dose curve). The essentials: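 A PPARd-bla HEK293H line with beta-lactamase under an Upstream Activator Sequence is treated with compounds at 37 C. Substrate loading for 2 h at room temperature precedes the fluorescence measurement.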
Peroxisome proliferator-activated receptor delta (Homo sapiens), sequence (Q03181 whole entry, looked up): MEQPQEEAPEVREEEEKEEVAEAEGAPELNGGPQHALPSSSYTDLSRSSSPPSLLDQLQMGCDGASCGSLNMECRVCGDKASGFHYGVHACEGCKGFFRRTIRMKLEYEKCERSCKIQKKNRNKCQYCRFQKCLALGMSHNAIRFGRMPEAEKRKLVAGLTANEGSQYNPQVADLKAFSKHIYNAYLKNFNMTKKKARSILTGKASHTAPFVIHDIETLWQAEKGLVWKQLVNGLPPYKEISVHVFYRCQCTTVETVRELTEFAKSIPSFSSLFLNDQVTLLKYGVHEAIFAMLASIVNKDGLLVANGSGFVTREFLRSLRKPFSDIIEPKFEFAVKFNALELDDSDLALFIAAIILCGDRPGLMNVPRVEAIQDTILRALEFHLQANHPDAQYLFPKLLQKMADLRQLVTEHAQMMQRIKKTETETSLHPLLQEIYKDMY

A short description of experiment [11]: qHTS assay to identify small molecule antagonists of the peroxisome proliferator-activated receptor delta (PPARd) signaling pathway - cell viability counter screen (AID 743213). Also: nearly all actives have a fitted effect of over 50% in size. In outline:
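Same-well viability: cells pre-incubated 5 h, dosed with compound plus 300 nM L165041, kept 17 h at 37 C, FRET substrate 2 h RT, then CellTiter-Glo 30 min RT and luminescence.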

Experiment [12] can be described thus: qHTS assay to identify small molecule agonists of the farnesoid-X-receptor (FXR) signaling pathway - cell viability counter screen (AID 743218). Also: nearly all actives have a fitted effect of over 45% in size. The essentials: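 FXR-UAS-bla HEK 293T cells, plated 5 h at 37 C, were exposed to compounds for 16 h at 37 C. CellTiter-Glo was then added to the same wells as the bla readout; luminescence read after 30 min at room temperature.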

Experiment [13] is described as follows: qHTS assay to identify small molecule antagonists of the farnesoid-X-receptor (FXR) signaling pathway - cell viability counter screen (AID 743221; active = well fitted cell-killing curve with a large enough effect in the repeat runs, not every such curve was filed as active; also: nearly all actives have a fitted effect of over 50% in size). In outline: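 Here viability was scored by luminescence after CellTiter-Glo addition to wells already read for beta-lactamase. Prior treatment: compound plus CDCA (50 uM final), 16 h, 37 C, HEK 293T FXR-bla cells.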

A short description of experiment [14]: qHTS assay to identify small molecule agonists of the vitamin D receptor (VDR) signaling pathway - cell viability counter screen (AID 743224). Also: nearly all actives have a fitted effect of over 50% in size. Also: potency is read from the fitted curve at half-maximal effect. As to activity change, negative = cytotoxicity: series mostly up to about 63 µM. The essentials: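 VDR-bla cells were preincubated 4 h at 37C/5% CO2, then exposed to compounds for 16 h. After the 2 h room-temperature bla FRET read, CellTiter-Glo was added to the same wells and luminescence read after 30 min.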

Experiment [15] is described as follows: qHTS assay for small molecule activators of the heat shock response signaling pathway - cell viability counter screen (AID 743209). Also: nearly all actives have a fitted effect of over 50% in size. The essentials: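 CellSensor HSE-bla HeLa cells, plated overnight at 37 C/5% CO2, were exposed to compounds in DMSO for 5 h at 37 C. Viability was then read in the same wells by CellTiter-Glo luminescence after 30 min at room temperature.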

The target of experiment [16] is Peroxisome proliferator-activated receptor delta (Homo sapiens) (UniProt Q03181). The experiment in a line: qHTS assay to identify small molecule antagonists of the peroxisome proliferator-activated receptor delta (PPARd) signaling pathway (AID 743215; active = well fitted inhibition curve with a large enough effect in the signal ratio in the repeat runs, not every such curve was filed as active; the % refers to the signal ratio;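 also: cells stimulated with agonist L165041 at 300 nM final during compound exposure; series mostly up to about 62 µM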). In outline:
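PPARd UAS-bla HEK293H cells were pre-incubated 5 h at 37 C, then given test compounds in DMSO plus agonist L165041 (300 nM final). After 17 h at 37 C, beta-lactamase FRET substrate was added; fluorescence read after 2 h at room temperature.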

In experiment [17] the target is Vitamin D3 receptor (Homo sapiens) (UniProt P11473). The experiment in a line: qHTS assay to identify small molecule agonists of the vitamin D receptor (VDR) signaling pathway (AID 743222; calls by dose curve). In outline: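 VDR-bla cells were plated 4 h at 37C/5% CO2, then exposed to compounds in DMSO for 16 h. After LiveBLAzer B/G FRET substrate addition and 2 h at room temperature, beta-lactamase reporter fluorescence was read.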
Vitamin D3 receptor (Homo sapiens), sequence (P11473 whole entry, looked up): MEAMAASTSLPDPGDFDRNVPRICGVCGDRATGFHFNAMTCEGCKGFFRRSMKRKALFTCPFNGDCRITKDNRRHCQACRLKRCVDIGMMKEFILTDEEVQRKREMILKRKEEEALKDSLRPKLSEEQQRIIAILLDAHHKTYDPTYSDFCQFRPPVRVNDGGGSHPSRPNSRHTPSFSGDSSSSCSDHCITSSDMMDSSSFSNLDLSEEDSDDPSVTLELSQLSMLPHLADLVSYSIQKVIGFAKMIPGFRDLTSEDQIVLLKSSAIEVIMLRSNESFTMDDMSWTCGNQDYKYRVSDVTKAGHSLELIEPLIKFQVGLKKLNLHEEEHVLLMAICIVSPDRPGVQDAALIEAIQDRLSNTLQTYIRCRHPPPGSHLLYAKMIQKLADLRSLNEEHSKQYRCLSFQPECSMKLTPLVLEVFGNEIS

Experiment [18] has the same target. Briefly: qHTS assay to identify small molecule antagonists of the vitamin D receptor (VDR) signaling pathway (AID 743223; active = well fitted inhibition curve with a large enough effect in the signal ratio in the repeat runs, not every such curve was filed as active; the % refers to the signal ratio). In outline:
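Inhibition of agonist-driven VDR signalling is scored in VDR-bla cells: 3 nM final 1alpha,25-dihydroxyvitamin D3 plus compound, 16 h at 37C, then beta-lactamase detection by FRET substrate fluorescence after 2 h.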

The target of experiment [19] is Bile acid receptor (Homo sapiens) (UniProt Q96RI1). Briefly: qHTS assay to identify small molecule antagonists of the farnesoid-X-receptor (FXR) signaling pathway (AID 743217; active = well fitted inhibition curve with a large enough effect in the signal ratio in the repeat runs, not every such curve was filed as active; the % refers to the signal ratio). The essentials: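 FXR-UAS-bla HEK 293T cells pre-incubated 5 h at 37 °C, then exposed to compounds with chenodeoxycholic acid (50 uM final) for 16 h at 37 °C. Beta-lactamase reporter read by LiveBLAzer B/G FRET substrate fluorescence after 2 h at room temperature.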
Bile acid receptor (Homo sapiens), sequence (Q96RI1 whole entry, looked up): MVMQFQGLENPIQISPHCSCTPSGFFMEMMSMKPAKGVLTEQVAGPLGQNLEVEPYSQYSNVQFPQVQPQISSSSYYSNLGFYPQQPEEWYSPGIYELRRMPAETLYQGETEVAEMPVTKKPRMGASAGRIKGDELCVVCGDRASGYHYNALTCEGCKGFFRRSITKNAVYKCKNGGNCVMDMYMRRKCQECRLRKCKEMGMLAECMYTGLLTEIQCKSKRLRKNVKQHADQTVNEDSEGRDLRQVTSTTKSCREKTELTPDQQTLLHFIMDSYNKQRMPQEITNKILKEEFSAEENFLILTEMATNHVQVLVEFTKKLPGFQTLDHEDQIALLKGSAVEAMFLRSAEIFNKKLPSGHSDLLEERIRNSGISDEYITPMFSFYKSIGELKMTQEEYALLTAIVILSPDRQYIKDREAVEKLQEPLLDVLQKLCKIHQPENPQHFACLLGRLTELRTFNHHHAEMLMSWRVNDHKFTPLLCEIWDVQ

Experiment [20] shares this target. Briefly: qHTS assay to identify small molecule agonists of the farnesoid-X-receptor (FXR) signaling pathway (AID 743220; active = well fitted activation curve with a large enough effect in the signal ratio in the repeat runs, not every such curve was filed as active; the % refers to the signal ratio). In outline:
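Beta-lactamase reporter under UAS control in GeneBLAzer FXR HEK 293T cells (5000/well) measured with LiveBLAzer FRET substrate after 2 h at room temperature. Compound exposure lasted 16 h at 37C.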

Records with an inconclusive call do not appear. Some structures have more than one record in an assay (separate samples or runs), and their calls can disagree. Calls of active or inactive are those of the source. Unless noted, calls follow the shape of the dose curve; as a rule, active = well fitted curve in the direction sought with a large enough effect in the repeat runs; inconclusive = weak or mixed curves; inactive = no such curve, though single readings can be large; an effect the other way counts as inactive or inconclusive.
% is scaled to controls: 0 for no effect and ±100 for the full control effect.

Aryl hydrocarbon receptor (Homo sapiens), sequence (P35869 whole entry, looked up): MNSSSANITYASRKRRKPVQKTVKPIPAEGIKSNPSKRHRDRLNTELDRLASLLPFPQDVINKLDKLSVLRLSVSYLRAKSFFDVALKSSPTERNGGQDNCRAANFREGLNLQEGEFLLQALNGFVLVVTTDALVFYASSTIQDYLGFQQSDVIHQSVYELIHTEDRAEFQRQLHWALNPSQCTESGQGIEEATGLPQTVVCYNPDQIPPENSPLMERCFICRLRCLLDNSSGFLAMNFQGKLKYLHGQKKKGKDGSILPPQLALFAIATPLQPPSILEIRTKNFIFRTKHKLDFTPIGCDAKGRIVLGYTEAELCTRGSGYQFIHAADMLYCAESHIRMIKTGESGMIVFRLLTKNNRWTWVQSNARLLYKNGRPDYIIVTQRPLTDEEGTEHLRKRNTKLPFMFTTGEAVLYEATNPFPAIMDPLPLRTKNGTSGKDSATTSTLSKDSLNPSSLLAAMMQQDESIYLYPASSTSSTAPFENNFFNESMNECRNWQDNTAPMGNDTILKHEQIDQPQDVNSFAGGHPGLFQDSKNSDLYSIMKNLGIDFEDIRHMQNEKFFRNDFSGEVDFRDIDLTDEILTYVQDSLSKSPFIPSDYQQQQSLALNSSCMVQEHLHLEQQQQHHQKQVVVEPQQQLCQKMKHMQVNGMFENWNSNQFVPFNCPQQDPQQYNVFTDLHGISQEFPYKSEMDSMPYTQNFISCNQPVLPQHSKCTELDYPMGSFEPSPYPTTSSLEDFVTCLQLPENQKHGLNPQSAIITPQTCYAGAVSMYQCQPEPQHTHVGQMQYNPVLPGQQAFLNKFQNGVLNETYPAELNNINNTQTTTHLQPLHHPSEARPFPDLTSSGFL

Consider `COc1cccc([C@@]2(O)CCCC[C@@H]2CN(C)C)c1`, for which the Potency entry in experiment [1], in experiment [2], in experiment [4], in experiment [5], in [6] and in [7] was “inactive” each time. Also, the Potency entry in experiment [8], in [9], in [11], in experiment [12], in [13] and in experiment [14] was “inactive” each time. Moreover, the molecule was called inactive in [3] and in experiment [10].

As to `N=C(N)[Se]`, the Potency entry in experiment [1], in [2], in [4], in experiment [5], in experiment [6] and in experiment [7] was “inactive” throughout. For the same molecule, the Potency entry in experiment [15], in experiment [8], in experiment [9], in experiment [16], in [12] and in [13] was “inactive” throughout. Also, the Potency result in [14] was “inactive”. Also, the molecule was classed as inactive in experiment [3], in experiment [10], in [17] and in experiment [18].

As to `C[C@H]1CCCC(=O)CCC/C=C/c2cc(O)cc(O)c2C(=O)O1`, the Potency entry in experiment [1], in experiment [4], in experiment [7], in experiment [9], in experiment [11] and in experiment [13] was “inactive” each time. The Potency in experiment [2] was 37.1 µM (active) and inactive; in experiment [8] it was 12.7 µM (active); in [14], 42.1 µM (active) and inactive. The call in experiment [3] and in experiment [10] was inactive.

With `[P]#[In]`, the Potency result in experiment [1], in experiment [2], in experiment [4], in experiment [6], in [7] and in experiment [8] was “inactive” each time. Moreover, the Potency result in experiment [9], in experiment [11], in [16], in [12] and in experiment [13] was “inactive” each time. Moreover, the result in experiment [3], in experiment [10] and in experiment [17] was inactive.

Take `Clc1cc2c(cc1Cl)Oc1cc(Cl)c(Cl)cc1O2`: the Potency in experiment [1] is 1.1 nM (active). Further, the viability change, negative = cytotoxic in [2] is -4.26% [at 0.341 µM] (inactive); in [7] it was -8.47% [at 0.338 µM] (inactive); in experiment [11], -3.41% [at 0.278 µM] (inactive); in experiment [12], -3.37% [at 0.275 µM] (inactive). For the same molecule, the activation in [3] is -9.85% [at 0.285 µM] (inactive); in experiment [8], -0.0962% [at 0.275 µM] (inactive); in [10], 7.23% [at 0.275 µM] (inactive); in [17], 3.98% [at 0.275 µM] (inactive). Moreover, the values for the ratio activity, negative = inhibition in [4] and in [16] were -3.27% [at 0.275 µM] (inactive) and -14.9% [at 0.278 µM] (inactive), respectively. Moreover, the activity change, negative = cytotoxicity in experiment [5] is 15.5% [at 0.275 µM, co-treated with 50 nM rosiglitazone] (inactive); in experiment [15], -11.9% [at 0.275 µM] (inactive); in experiment [9], -2.8% [at 0.275 µM] (inactive); in experiment [13], -5.6% [at 0.275 µM] (inactive); in experiment [14] it was -0.698% [at 0.275 µM] (inactive). Besides, the activity change, negative = inhibition is -0.544% [at 0.275 µM] (inactive) in [19] and -1.31% [at 0.281 µM] (inactive) in experiment [18].

With `[O-][Br+2]([O-])O`, the Potency entry in experiment [1], in experiment [2], in [4], in [5], in experiment [7] and in [15] was “inactive” throughout. Moreover, the Potency result in [8], in experiment [9], in experiment [11], in experiment [16], in [12] and in experiment [13] was “inactive” throughout. Further, the Potency result in [14] was “inactive”. The molecule was called inactive in experiment [3], in experiment [10], in [17] and in experiment [18].

Take `C#CCOC(=O)/C=C(C)/C=C/CC(C)CCCC(C)C` (configuration not stated): the Potency entry in experiment [1], in experiment [2], in experiment [4], in experiment [5], in [6] and in [15] was “inactive” in each case. Besides, the Potency result in experiment [8], in experiment [9], in [16], in experiment [12] and in [13] was “inactive” in each case. For the same molecule, the molecule was called inactive in experiment [3], in experiment [10], in [19], in experiment [20], in [17] and in experiment [18].

On to `CCOC(=O)NC(C)(C)Cc1ccc(Cl)cc1`, for which the Potency result in experiment [1], in experiment [2], in experiment [5], in experiment [6], in [7] and in experiment [15] was “inactive” throughout. Moreover, the Potency result in [8], in experiment [9], in experiment [11], in [16], in experiment [12] and in experiment [13] was “inactive” throughout. Besides, the Potency result in [14] is “inactive”. The molecule was called inactive in experiment [3], in [10], in experiment [19], in experiment [20], in experiment [17] and in [18].
